Screening results (PubChem)
Cycloheximide cs – Cycloheximide Counterscreen for Small Molecule Inhibitors of Shiga Toxin; max response, %; AID 2314, 2010; cell reporter, cycloheximide protein synthesis inhibition counterscreen; 300,000 compounds, 12% hits; in the data active means max response mostly above about 13%, no sharp cut-off; inactive means mostly below about 14%; further: read at 38.3 µM for the half of the compounds with a filed dose; 0% is about no effect
SARS PLpro yeast – qHTS of Yeast-based Assay for SARS-CoV PLP | S. cerevisiae expressing SARS-CoV PLpro, growth rescue | Potency, µM (top dose mostly 32.9 µM), for inactives: top-dose activity, positive = growth rescue, usual class: activators | 330,000 compounds, 0.19% hits | AID 485353, 2010; calls by dose curve; further: potency means the concentration at half of the fitted maximal effect; 0% is about no effect; nearly all actives have a fitted effect of over 55% in size
Pf growth 48h – Primary qHTS for delayed death inhibitors of the malarial parasite plastid, 48 hour incubation; AID 504832, 2011; Potency, µM (top dose mostly 28.7 µM), for the others: at the top dose activity change, negative = inhibition, usual class: inhibitors; 310,000 compounds, 5.9% hits; P. falciparum luciferase growth in erythrocytes, 48 h; further: potency means the concentration at half of the fitted maximal effect; on the % scale 0 is the no-effect control and ±100 the full control effect
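Read-out is firefly luciferase luminescence from an integrated reporter in P. falciparum, so falling signal marks reduced parasite growth. Infected erythrocytes were at 2% hematocrit and 0.1% parasitemia (final) in Albumax-supplemented RPMI 1640.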
NS1 function inh – qHTS Assay for Inhibitors of Influenza NS1 Protein Function; Potency, µM (doses to about 46.1 µM), for inactives: top-dose activity, positive = more growth; 270,000 compounds, 0.4% hits; calls by dose curve; further: potency means the concentration at half of the fitted maximal effect; actives are rising curves; nearly all actives have a fitted effect of over 50% in size
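In this qHTS, NS1 from influenza A is expressed in budding yeast, where it slows growth. Cells are switched from glucose to 2% galactose medium (pH 6.0, -URA), treated with compound, and growth recovery is read at OD600.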
Pf growth 96h – Primary qHTS for delayed death inhibitors of the malarial parasite plastid, 96 hour incubation; P. falciparum luciferase reporter growth, 96 h; Potency, µM (titrated, usually from 28.7 µM), inactives show at the highest dose activity change, negative = inhibition, hits mostly inhibitors; 320,000 compounds, 6.9% hits; further: potency means the concentration at half of the fitted maximal effect; on the % scale 0 is the no-effect control and ±100 the full control effect
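96 h incubation, 37 C, 5% CO2, of luciferase-reporter P. falciparum-infected RBCs (2% hematocrit, 0.05% parasitemia final) with test compounds; endpoint luminescence.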
Shiga inhibitor – A qHTS for Small Molecule Inhibitors of Shiga Toxin. Vero cells, Shiga toxin protein synthesis inhibition reporter. inhibition, % at 38.7 µM. 290,000 compounds, 9.2% hits. AID 2315, 2010; in the data active means inhibition mostly above about 28%, no sharp cut-off; inactive means mostly below about 43%; further: 0% is about no effect
* hit, by the source's call; u = inconclusive; x = no result shown; [ ] = remark or other dose. Rows were chosen to be rich in hits. Some 21% of all compounds tested hit in one or more screens of this group. Unless noted, the call rests on the fitted dose curve; in most records, active means well fitted inhibition curve with a large enough effect; inconclusive means small, poorly fitted or top-dose-only effect, or another doubt; inactive means no such curve, though single readings can be large or run the other way.

SMILES	Cycloheximide cs	SARS PLpro yeast	Pf growth 48h	NS1 function inh	Pf growth 96h	Shiga inhibitor
Cc1ccc(S(=O)(=O)CC(=O)c2ccc(C(C)(C)C)cc2)cc1	6	-2%	2.3µM*	-17%	2.6µM*	26
O=C(NNC1=C(C(=O)C(F)(F)F)CCC1)c1ccc(Br)cc1	11	-53%	-4%	-77%	x	24
CN(C)CCCN(C(=O)c1ccco1)c1nc2cc3c(cc2s1)OCO3	12*	-2%	20%	13%	4%	7
Cc1ccc(NC(=O)Cn2cnc([N+](=O)[O-])c2)cc1C	3	10%	26%	29%	u	9
COc1ccc(CCN(C(=O)C(F)(F)F)C(C(=O)NC2CCCCC2)c2ccc(C)s2)cc1OC (stereo not drawn)	10	0%	4.1µM*	4%	u	-5
O=C(Nc1nc2c(s1)CCCC2)c1cc(-c2ccccc2)nc2ccccc12	14*	-21%	u	9%	18%	19
CC(C)Cn1cnc2c(Sc3c([N+](=O)[O-])ncn3C)nc(N)nc21	x	x	x	-3%	x	x
O=C(CSc1nnc(Cc2ccccc2)c(=O)[nH]1)Nc1ccccc1	x	-2%	5%	x	14%	x
Cc1nn(C)cc1/C=N/NC(=O)Cn1nnc(N)n1	1	-1%	13%	7%	18%	19
CCOC(=O)c1cnc2ccccc2c1NCc1ccco1	23*	-2%	u	-7%	u	52*
CCC(NC(=O)CSc1nnnn1C1CC1)c1ccc(Br)cc1 (stereo not drawn)	x	1%	u	x	u	x
CC(C)n1cc(/C=N/Nc2ccc(Cl)c(C(=O)O)c2)c2ccccc21	49*	-3%	131%	15%	16%	x
CCOCCCNC(=O)CSc1nnc(-c2ccc(S(=O)(=O)N3CCCC3)cc2)n1C	2	-5%	-17%	12%	-21%	-7
COc1ccc(OCC(=O)O/N=C(\N)c2ccc(OC)cc2)cc1	8	-2%	52%	-9%	51%	25
N#Cc1cc2c(nc1SC1CC(=O)N(c3ccccc3)C1=O)CCC2 (stereo not drawn)	83*	3%	316%	7%	403%	115*
CCN(CC)Cc1c(O)ccc2c1O/C(=C\C=C\c1ccccc1)C2=O	16*	11%	u	8%	u	106*
CCCC(=O)NC(=S)Nc1nc(-c2ccc(OC)cc2)cs1	-4	-2%	64%	9%	13%	-2
C[C@@H]1C(=O)N(S(=O)(=O)c2ccc([N+](=O)[O-])cc2)[C@H]1c1ccccc1	6	x	x	x	x	29
COC(=O)/C(=C\c1ccc([N+](=O)[O-])o1)NC(=O)c1ccccc1	-4	-6%	x	-10%	13µM*	-13
O=C(OCCN1C(=O)c2ccccc2C1=O)c1ccccc1	24*	0%	38%	x	8%	18
CC(C)c1ccccc1NC(=O)c1cccnc1	-1	0%	11%	-4%	30%	9
COc1ccc(OC)c(Nc2nc(-c3sc(NC(=O)CC(C)C)nc3C)cs2)c1	2	1%	6.6µM*	10%	10µM*	-10
O=C(Nc1ccc2c(c1)CCC2)Nc1ccccc1F	47*	-5%	123%	-16%	36%	64*
Cc1onc(-c2ccccc2)c1CNS(=O)(=O)c1cccc(Br)c1	1	1%	14%	0%	19%	11
C=C1CCC2C(C)(C)[C@@H](O)CC[C@@]2(C)[C@@H]1COc1ccc2ccc(=O)oc2c1 (stereo partly drawn)	-6	-9%	12µM*	-31%	5.2µM*	2
SMILES	Cycloheximide cs	SARS PLpro yeast	Pf growth 48h	NS1 function inh	Pf growth 96h	Shiga inhibitor
COc1ccc(OC)c(S(=O)(=O)N2CCC(C(=O)NCc3ccc4c(c3)OCO4)CC2)c1	-3	2%	-1%	-14%	u	-9
O=C(C[n+]1cc(-c2ccc(F)cc2)n2c1CCC2)N1c2ccccc2Sc2ccccc21	44*	-24%	13µM*	7%	u	54*
O=C1N(CN2CCOCC2)c2ccccc2C12OCC(CCl)O2 (stereo not drawn)	-3	0%	u	-1%	0%	-6
CCN(CC)S(=O)(=O)c1cccc(C(=O)NC(Cc2c[nH]c3ccccc23)c2nnc3n2CCCCC3)c1 (stereo not drawn)	14	-1%	u	0%	10µM*	15
Cc1nn(C)c(C(=O)Nc2c(C)nn(Cc3c(F)c(F)c(F)c(F)c3F)c2C)c1Br	1	-8%	-10%	1%	u	-5
COc1ccc(S(=O)(=O)Nc2cccc(-c3ccc(N4CCCCCC4)nn3)c2)c(OC)c1	53*	-3%	-4%	-25%	u	60*
O=C(c1cccc([N+](=O)[O-])c1)c1cc2ccccc2o1	17	27%	6%	10%	u	9
COc1ccccc1NC(=O)/C(C#N)=C/c1cc([N+](=O)[O-])ccc1N1CCCC1	-4	25%	6%	3%	u	-7
COc1ccc(-c2nn3c(-c4ccccc4)nnc3s2)cc1	10	0%	u	-54%	5%[5.75 µM]	28
CCOc1ccc(NC(=O)C2CCN(S(=O)(=O)c3ccc4c(c3)NC(=O)C(C)S4)CC2)cc1 (stereo not drawn)	-9	-5%	u	-8%	u	-4
CCN(CC(=O)Nc1ccc2c(c1)OCCO2)C(=O)c1ccc(C(F)(F)F)cc1	x	0%	86%	x	97%	x
COC(=O)c1ccccc1NC(=O)NC1CCCCC1	6	1%	13%	-1%	31%	-10
Clc1ccc(-c2nc3ccccn3c2CN2CCCCC2)cc1	19*	5%	u	x	-28%	40
O=C(OCc1nnc(-c2ccccc2Br)o1)c1ccco1	x	1%	x	x	x	x
O=C(COC(=O)COc1cccc(C(F)(F)F)c1)Nc1ccc(N2CCOCC2)cc1	x	-2%	27%	x	29%	x
COc1ccc(C(=O)NNC(=O)C2(C)CC2(Br)Br)cc1 (stereo not drawn)	26*	-4%	30%	-8%	4%	35*
COc1ccc(-c2ccc(-c3noc(C)n3)c(OC)n2)cc1	23*	-5%	55%	-29%	u	62
C/C(=N\NC(=O)c1cccc(Br)c1)c1ccc(Br)cc1	33*	0%	40%	u	66%	54*
Clc1ccc(Nc2ccc(Cl)nn2)cc1	13	-3%	4%	-3%	35%	48*
COC(=O)c1c(-c2ccccc2)nn(-c2ccccc2)c1C(=O)OC	4	3%	40%	4%	-3%	x
Cn1c(-c2ccc([N+](=O)[O-])cc2)nc2ccccc21	8	-1%	36%	-1%	26%	16
